Screening results deposited in PubChem by National Center for Advancing Translational Sciences (NCATS).
Compounds with a hit are over-represented: about 21% of the library has one in this group of screens.
NS1 function inh = blocks influenza NS1 protein function. Potency, µM (top dose mostly 46.1 µM), inactives show top-dose activity, positive = more growth. hit rate 0.4% among 270,000; calls by dose curve; further: potency means the concentration at half of the fitted maximal effect; actives are rising curves; nearly all actives have a fitted effect of over 50% in size
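Growth recovery, yeast-based: influenza A NS1 expressed in S. cerevisiae causes slow growth, and suppressors are detected by OD600. The parent strain without NS1 is used as positive control.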
Pf growth 96h = P. falciparum growth inhibition at 96 hours; P. falciparum luciferase reporter growth, 96 h; Potency, µM (titrated, usually from 28.7 µM), for the others: top-dose activity change, negative = inhibition, most hits filed as inhibitors; hit rate 6.9% among 320,000; AID 504834; further: potency means the concentration at half of the fitted maximal effect; on the % scale 0 is the no-effect control and ±100 the full control effect
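Delayed-death screen, second-generation endpoint: infected erythrocytes, 2% hematocrit, 0.05% parasitemia final; 96 hours at 37 C, 5% CO2; luciferase detection reagent; luminescence decrease equals reduced growth.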
Pf growth 48h = inhibits P. falciparum growth in the first generation, 48 h; Potency, µM (highest dose often 28.7 µM), for inactives: top-dose activity change, negative = inhibition, most hits filed as inhibitors; hit rate 5.9% among 310,000; P. falciparum luciferase growth in erythrocytes, 48 h; further: potency means the concentration at half of the fitted maximal effect; on the % scale 0 is the no-effect control and ±100 the full control effect
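Luciferase-expressing parasites in RBCs, 2% Hct / 0.1% parasitemia final; RPMI 1640 + 0.5% Albumax; 37 C, 5% CO2, one generation; luminescence read-out, lower signal = inhibition.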
Shiga toxin inh = Shiga toxin inhibition; Vero cells, Shiga toxin protein synthesis inhibition reporter; inhibition, % at 38.7 µM; hit rate 9.2% among 290,000; AID 2315; in the data active means inhibition mostly above about 28%, no sharp cut-off; inactive means mostly below about 43%; further: 0% is about no effect
SARS PLP yeast = inhibitors of SARS-CoV papain-like protease in yeast. S. cerevisiae expressing SARS-CoV PLpro, growth rescue. Potency, µM (series often up to 32.9 µM), without a hit: top-dose activity, positive = growth rescue, most hits filed as activators. hit rate 0.19% among 330,000. AID 485353; calls by dose curve; further: potency means the concentration at half of the fitted maximal effect; 0% is about no effect; nearly all actives have a fitted effect of over 55% in size
Cycloheximide cs = counter-screen hit for Shiga toxin inhibitors, cycloheximide; cell reporter, cycloheximide protein synthesis inhibition counterscreen; max response, %; hit rate 12% among 300,000; in the data active means max response mostly above about 13%, no sharp cut-off; inactive means mostly below about 14%; further: read at 38.3 µM for the half of the compounds with a filed dose; 0% is about no effect
* hit, by the source's call. Unless noted, the call rests on the fitted dose curve; in most records, active means well fitted inhibition curve with a large enough effect; inconclusive means small, poorly fitted or top-dose-only effect, or another doubt; inactive means no such curve, though single readings can be large or run the other way.

What do the screens show for `CC(=O)n1c2ccccc2c2nc3ccccc3nc21`?
NS1 function inh: 5%; Pf growth 96h: 2.6µM*; Pf growth 48h: 44%; SARS PLP yeast: 1%; Cycloheximide cs: 26*

Results for O=C(NC(=S)N(CCO)Cc1ccccc1)c1ccc(S(=O)(=O)N2CCCC2)cc1 ?
Pf growth 96h: 1%; Pf growth 48h: -4%; Shiga toxin inh: -4; SARS PLP yeast: 4%; Cycloheximide cs: -2

What do the screens show for `CC(NC(=O)OCc1ccccc1)C(=O)OCN1C(=O)c2ccccc2C1=O` (stereo not drawn)?
NS1 function inh: -97%; Pf growth 96h: 12µM*; Pf growth 48h: 13%; Shiga toxin inh: -11; SARS PLP yeast: 3%; Cycloheximide cs: -2

What do the screens show for `Cc1cc(N2CCN(c3ccccc3)CC2)nc2ccccc12`?
NS1 function inh: -13%; Pf growth 96h: 0%; Pf growth 48h: 13%; Shiga toxin inh: 51; SARS PLP yeast: -3%; Cycloheximide cs: 10

What do the screens show for `CCc1ccc(CNCCc2c[nH]c3ccccc23)cc1`?
NS1 function inh: 8%; Pf growth 96h: 7.4µM*; Pf growth 48h: 3%; Shiga toxin inh: 14; SARS PLP yeast: 3%; Cycloheximide cs: -3

How did CCCn1c(-c2cccc(F)c2)nc2c1c(=O)[nH]c(=O)n2Cc1ccccc1 do in these assays?
NS1 function inh: 8%; Pf growth 96h: -29%; Pf growth 48h: -4%; Shiga toxin inh: 18; SARS PLP yeast: 0%; Cycloheximide cs: -1

Results for O=C(NC1CCCC1)c1ccc(Br)c(S(=O)(=O)N2CCCCC2)c1 ?
NS1 function inh: -1%; Pf growth 96h: -5%; Pf growth 48h: 2%; Shiga toxin inh: 57; SARS PLP yeast: 0%; Cycloheximide cs: -6

How did O=c1oc2cc(O)ccc2c2oc3cc(O)ccc3c12 do in these assays?
NS1 function inh: -8%; Pf growth 96h: -11%; Pf growth 48h: -1%; Shiga toxin inh: 31*; SARS PLP yeast: -6%; Cycloheximide cs: 13*

Results for Cc1nnc(SCC(=O)NC2CCCCC2)s1 ?
Pf growth 96h: 196%; Pf growth 48h: 30%; Shiga toxin inh: 34; SARS PLP yeast: -3%; Cycloheximide cs: 20

What do the screens show for `N/C(=N/O)c1ccccc1N1CCC(Cc2ccccc2)CC1`?
Pf growth 96h: inconclusive; Pf growth 48h: -5%; Shiga toxin inh: 2; SARS PLP yeast: -13%; Cycloheximide cs: 1

Results for CCn1c2ccccc2c2nc3cc(C(=O)O)ccc3nc21 ?
NS1 function inh: -51%; Pf growth 96h: -7%; Pf growth 48h: 26%; Shiga toxin inh: 126*; SARS PLP yeast: 0%; Cycloheximide cs: 35*

How did CCOC(=O)NC(=O)c1cn(CCNCCO)c(=O)[nH]c1=O do in these assays?
Pf growth 96h: inconclusive; Pf growth 48h: 3%; Shiga toxin inh: -8; SARS PLP yeast: 0%; Cycloheximide cs: -6

What do the screens show for `Cc1ccc(C)n1CCN1CCN(C(=O)CSc2nc3ccccc3nc2N2CCOCC2)CC1`?
NS1 function inh: inconclusive; Pf growth 96h: -1%; Pf growth 48h: 12µM*; Shiga toxin inh: 12; SARS PLP yeast: 6%; Cycloheximide cs: -1

Results for O=C(Nc1ccccc1)c1ccc(-c2ccccc2Cl)o1 ?
NS1 function inh: -20%; Pf growth 96h: 99%; Pf growth 48h: 143%; Shiga toxin inh: 58; SARS PLP yeast: 9%; Cycloheximide cs: 38*

Results for CSc1ncc(CN2CCCC(C(=O)c3ccc(C(C)(C)C)cc3)C2)cn1 (stereo not drawn) ?
NS1 function inh: -8%; Pf growth 96h: -15%; Pf growth 48h: inconclusive; Shiga toxin inh: 37; SARS PLP yeast: 3%; Cycloheximide cs: 22*

What do the screens show for `O=C(CNC1CC1)Nc1cc(C(F)(F)F)ccc1Cl`?
NS1 function inh: 7%; Pf growth 96h: 1.5µM*; Pf growth 48h: 1.2µM*; Shiga toxin inh: 12; SARS PLP yeast: -1%; Cycloheximide cs: 13

What do the screens show for `Cc1ccc(Cl)c(OCC(=O)Nc2sc(C)c(C)c2C#N)c1`?
NS1 function inh: 12%; Pf growth 96h: inconclusive; Pf growth 48h: 9%; Shiga toxin inh: 13; SARS PLP yeast: 6%; Cycloheximide cs: 1

Results for S=C(NCCc1ccccc1)N1CCn2cccc2C1c1cccnc1 (stereo not drawn) ?
Pf growth 96h: 10µM*; Pf growth 48h: 12µM*; Shiga toxin inh: 1; SARS PLP yeast: -17%; Cycloheximide cs: 17

How did Cc1noc(C)c1NC(=O)Nc1ccc2c(c1)C(=O)N([C@H](C)CO)C[C@H](C)[C@@H](CN(C)S(=O)(=O)c1cccs1)O2 do in these assays?
SARS PLP yeast: -16%

Results for COc1ccc(-c2cc(C3CCN(C(=O)OC(C)(C)C)CC3)[nH]n2)cc1 ?
NS1 function inh: -7%; Pf growth 96h: inconclusive; Pf growth 48h: inconclusive; Shiga toxin inh: 9; SARS PLP yeast: -1%; Cycloheximide cs: 2

What do the screens show for `CC(NC(=O)c1ccco1)c1nc(-c2ccccc2)no1` (stereo not drawn)?
NS1 function inh: 10%; Pf growth 96h: 9%; Pf growth 48h: 23%; Shiga toxin inh: -8; SARS PLP yeast: 0%; Cycloheximide cs: 2

How did O=C(Cn1cc(C(=O)c2ccco2)c2ccccc21)NC1CCCCC1 do in these assays?
Pf growth 96h: 2%; Pf growth 48h: 23%; Shiga toxin inh: -20; SARS PLP yeast: 2%; Cycloheximide cs: -6

What do the screens show for `Cc1ccc(NS(=O)(=O)c2cc(NC(=O)C(C)Oc3ccccc3)ccc2C)c(C)c1` (stereo not drawn)?
NS1 function inh: inconclusive; Pf growth 96h: inconclusive; Pf growth 48h: inconclusive; Shiga toxin inh: 7; SARS PLP yeast: -5%; Cycloheximide cs: -1

Results for COC(=O)c1ccccc1S(=O)(=O)NCc1nc2nc(C)cc(C)n2n1 ?
NS1 function inh: 4%; Pf growth 96h: 13µM*; Pf growth 48h: 37%; Shiga toxin inh: 10; SARS PLP yeast: 2%; Cycloheximide cs: 1

What do the screens show for `Cc1cc(N2CCC(N(C)C3CCCC3)CC2)nc2cc(O)ccc12`?
NS1 function inh: -1%; Pf growth 96h: -26%; Pf growth 48h: 1.9µM*; Shiga toxin inh: 10; SARS PLP yeast: 8%; Cycloheximide cs: -2

Results for CC1=CC(C)(C)N2C(=O)C3(SCC(=O)N3c3ccc(F)cc3)c3cc(C)cc1c32 (stereo not drawn) ?
NS1 function inh: -11%; Pf growth 96h: 4.1µM*; Shiga toxin inh: -18; SARS PLP yeast: -42%; Cycloheximide cs: -4

Results for COc1ccccc1C(=O)Nc1nnc(SCC(=O)NC2CCCC2)s1 ?
NS1 function inh: 2%; Pf growth 96h: 105%; Pf growth 48h: 216%; Shiga toxin inh: 166*; SARS PLP yeast: 2%; Cycloheximide cs: 63*

What do the screens show for `O=c1c2ccccc2nc(COc2ccccc2)n1/N=C/c1ccco1`?
NS1 function inh: -56%; Pf growth 96h: -6%; Pf growth 48h: 118%; Shiga toxin inh: 69*; SARS PLP yeast: -7%; Cycloheximide cs: 35*

How did O=C(CSc1nnc2c(n1)[nH]c1ccc(S(=O)(=O)N3CCOCC3)cc12)Nc1ccc(F)c(F)c1 do in these assays?
Pf growth 96h: inconclusive; Pf growth 48h: inconclusive; Shiga toxin inh: -18; SARS PLP yeast: -2%; Cycloheximide cs: 13
